# Experimental data from PubChem BioAssay AID1159580 (chemical genetic matrix, 2015).
# Where “and” joins values, the source holds several entries; their conditions need not be identical. Identical values can stand only once. Out of some 5,500 compounds screened, about 2,000 (36%) were called active. Not shown: some 18% with an inconclusive outcome. Cut-off read from the data, not from the text of the source: active = normalized growth mostly below about 0.91 (no sharp cut-off); inconclusive = no clear call, values can overlap the other calls; inactive = mostly above about 0.92. Some of the results follow. The source holds several records for some structures; these can differ, active in one and inactive in another.
# Experiment: chemical genetic growth profiling, strain panel (AID 1159580);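 note: tested at 20 µM; growth read once vehicle control cultures reached saturation at 30 °C; 1 = growth at the plate median or of vehicle wells; lower values mean less growth of the strain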
# Conditions: growth OD
smiles,measurement,setting,value
CCn1cc(C(=O)O)c(=O)c2ccc(C)nc21,normalized growth,"S. cerevisiae deletion strains, locus YKL009W, strain mrt4, stronger effect = lower value",0.91 (inactive)
same,normalized growth,"S. cerevisiae deletion strains, locus YKL068W, stronger effect = lower value",0.942 (inactive)
same,normalized growth,"S. cerevisiae deletion strains, locus YKL085W, strain MDH1 (second series), stronger effect = lower value",0.938 (inactive)
same,normalized growth,"S. cerevisiae deletion strains, locus YKL085W, strain MDH1, stronger effect = lower value",0.938 (inactive)
same,normalized growth,"S. cerevisiae deletion strains, locus YKL160W, strain elf1, stronger effect = lower value",0.976 (inactive)
same,normalized growth,"S. cerevisiae deletion strains, locus YKL190W, strain CNB1, stronger effect = lower value",0.933 (inactive)
same,normalized growth,"S. cerevisiae deletion strains, locus YKR001C, strain vps1, stronger effect = lower value",0.812 (active)
same,normalized growth,"S. cerevisiae deletion strains, locus YKR026C, strain gcn3, stronger effect = lower value",0.965 (inactive)
same,normalized growth,"S. cerevisiae deletion strains, locus YKR091W, strain srl3, stronger effect = lower value",0.926 (active)
same,normalized growth,"S. cerevisiae deletion strains, locus YLL001W, strain dnm1, stronger effect = lower value",0.946 (inactive)
same,normalized growth,"S. cerevisiae deletion strains, locus YLL026W, stronger effect = lower value",0.94 (inactive)
same,normalized growth,"S. cerevisiae deletion strains, locus YLL041C, strain sdh2, stronger effect = lower value",0.931 (inactive)
same,normalized growth,"S. cerevisiae deletion strains, locus YLR027C, strain aat2, stronger effect = lower value",0.942 (inactive)
same,normalized growth,"S. cerevisiae deletion strains, locus YLR039C, strain RIC1, stronger effect = lower value",0.447 (active)
same,normalized growth,"S. cerevisiae deletion strains, locus YLR058C, strain SHM2, stronger effect = lower value",0.921 (inactive)
same,normalized growth,"S. cerevisiae deletion strains, locus YLR102C, strain apc9, stronger effect = lower value",0.933 (inactive)
same,normalized growth,"S. cerevisiae deletion strains, locus YLR113W, strain HOG1, stronger effect = lower value",0.94 (inactive)
same,normalized growth,"S. cerevisiae deletion strains, locus YLR221C, strain rsa3, stronger effect = lower value",0.943 (inactive)
same,normalized growth,"S. cerevisiae deletion strains, locus YLR258W, strain gsy2, stronger effect = lower value",0.939 (inactive)
same,normalized growth,"S. cerevisiae deletion strains, locus YLR262C, strain YPT6 (second series), stronger effect = lower value",0.297 (active)
same,normalized growth,"S. cerevisiae deletion strains, locus YLR262C, strain YPT6, stronger effect = lower value",0.406 (active)
same,normalized growth,"S. cerevisiae deletion strains, locus YLR268W, strain sec22, stronger effect = lower value",0.868 (active)
same,normalized growth,"S. cerevisiae deletion strains, locus YLR320W, strain mms22, stronger effect = lower value",0.976 (inactive)
same,normalized growth,"S. cerevisiae deletion strains, locus YLR330W, strain CHS5, stronger effect = lower value",0.949 (inactive)
same,normalized growth,"S. cerevisiae deletion strains, locus YLR342W, strain FKS1 (second series), stronger effect = lower value",0.958 (inactive)
same,normalized growth,"S. cerevisiae deletion strains, locus YLR342W, strain FKS1, stronger effect = lower value",0.912 (inactive)
same,normalized growth,"S. cerevisiae deletion strains, locus YLR357W, strain rsc2, stronger effect = lower value",1.09 (inactive)
same,normalized growth,"S. cerevisiae deletion strains, locus YLR370C, strain arc18, stronger effect = lower value",0.943 (inactive)
same,normalized growth,"S. cerevisiae deletion strains, locus YLR371W, strain rom2, stronger effect = lower value",0.941 (inactive)
same,normalized growth,"S. cerevisiae deletion strains, locus YLR384C, strain iki3, stronger effect = lower value",0.926 (inactive)
same,normalized growth,"S. cerevisiae deletion strains, locus YLR418C, strain cdc73, stronger effect = lower value",0.852 (inactive)
same,normalized growth,"S. cerevisiae deletion strains, locus YML016C, strain PPZ1, stronger effect = lower value",0.887 (active)
same,normalized growth,"S. cerevisiae deletion strains, locus YML032C, strain rad52, stronger effect = lower value",0.883 (active)
same,normalized growth,"S. cerevisiae deletion strains, locus YML120C, strain ndi1, stronger effect = lower value",0.954 (inactive)
same,normalized growth,"S. cerevisiae deletion strains, locus YML124C, strain tub3, stronger effect = lower value",0.916 (active)
same,normalized growth,"S. cerevisiae deletion strains, locus YMR058W, strain fet3, stronger effect = lower value",0.943 (inactive)
same,normalized growth,"S. cerevisiae deletion strains, locus YMR078C, strain ctf18, stronger effect = lower value",0.927 (inactive)
same,normalized growth,"S. cerevisiae deletion strains, locus YMR125W, strain sto1, stronger effect = lower value",1.02 (inactive)
same,normalized growth,"S. cerevisiae deletion strains, locus YMR129W, stronger effect = lower value",0.941 (inactive)
same,normalized growth,"S. cerevisiae deletion strains, locus YMR205C, strain PFK2, stronger effect = lower value",0.986 (inactive)
same,normalized growth,"S. cerevisiae deletion strains, locus YMR223W, strain ubp8, stronger effect = lower value",0.947 (inactive)
same,normalized growth,"S. cerevisiae deletion strains, locus YMR231W, strain pep5, stronger effect = lower value",0.891 (active)
same,normalized growth,"S. cerevisiae deletion strains, locus YMR263W, strain SAP30, stronger effect = lower value",0.97 (inactive)
same,normalized growth,"S. cerevisiae deletion strains, locus YMR307W, strain GAS1, stronger effect = lower value",0.756 (inactive)
same,normalized growth,"S. cerevisiae deletion strains, locus YNL067W, strain RPL9B, stronger effect = lower value",0.949 (inactive)
same,normalized growth,"S. cerevisiae deletion strains, locus YNL071W, strain lat1, stronger effect = lower value",0.925 (inactive)
same,normalized growth,"S. cerevisiae deletion strains, locus YNL128W, strain TEP1, stronger effect = lower value",0.941 (inactive)
same,normalized growth,"S. cerevisiae deletion strains, locus YNL153C, strain GIM3, stronger effect = lower value",0.971 (inactive) and 1.01 (inactive)
same,normalized growth,"S. cerevisiae deletion strains, locus YNL175C, strain NOP13, stronger effect = lower value",0.944 (inactive)
same,normalized growth,"S. cerevisiae deletion strains, locus YNL183C, strain NPR1, stronger effect = lower value",0.911 (inactive)
same,normalized growth,"S. cerevisiae deletion strains, locus YNL197C, strain WHI3, stronger effect = lower value",0.939 (inactive)
same,normalized growth,"S. cerevisiae deletion strains, locus YNL209W, strain ssb2, stronger effect = lower value",0.929 (inactive)
same,normalized growth,"S. cerevisiae deletion strains, locus YNL224C, strain SQS1, stronger effect = lower value",0.944 (inactive)
same,normalized growth,"S. cerevisiae deletion strains, locus YNL233W, strain BNI4, stronger effect = lower value",0.994 (inactive)
same,normalized growth,"S. cerevisiae deletion strains, locus YNL248C, strain rpa49, stronger effect = lower value",0.984 (inactive)
same,normalized growth,"S. cerevisiae deletion strains, locus YNL250W, strain rad50, stronger effect = lower value",0.939 (inactive)
same,normalized growth,"S. cerevisiae deletion strains, locus YNL271C, strain bni1, stronger effect = lower value",0.864 (active)
same,normalized growth,"S. cerevisiae deletion strains, locus YNL298W, strain CLA4, stronger effect = lower value",0.871 (active)
same,normalized growth,"S. cerevisiae deletion strains, locus YNL307C, strain MCK1, stronger effect = lower value",0.955 (inactive)
same,normalized growth,"S. cerevisiae deletion strains, locus YNL322C, strain KRE1 (second series), stronger effect = lower value",0.983 (inactive)
same,normalized growth,"S. cerevisiae deletion strains, locus YNL322C, strain KRE1, stronger effect = lower value",0.933 (inactive) and 0.965 (inactive)
same,normalized growth,"S. cerevisiae deletion strains, locus YNR049C, strain mso1, stronger effect = lower value",0.937 (inactive)
same,normalized growth,"S. cerevisiae deletion strains, locus YNR052C, strain pop2, stronger effect = lower value",0.803 (active)
same,normalized growth,"S. cerevisiae deletion strains, locus YOL006C, strain TOP1, stronger effect = lower value",1.04 (inactive)
same,normalized growth,"S. cerevisiae deletion strains, locus YOL012C, strain htz1",0.496 (inactive)
same,normalized growth,"S. cerevisiae deletion strains, locus YOL147C, strain pex11, stronger effect = lower value",0.926 (active)
same,normalized growth,"S. cerevisiae deletion strains, locus YOR001W, strain rrp6, stronger effect = lower value",0.828 (active)
same,normalized growth,"S. cerevisiae deletion strains, locus YOR061W, strain CKA2, stronger effect = lower value",0.898 (inactive)
same,normalized growth,"S. cerevisiae deletion strains, locus YOR069W, strain VPS5, stronger effect = lower value",0.918 (active)
same,normalized growth,"S. cerevisiae deletion strains, locus YOR070C, strain gyp1, stronger effect = lower value",0.935 (inactive)
same,normalized growth,"S. cerevisiae deletion strains, locus YOR080W, strain dia2, stronger effect = lower value",0.927 (inactive)
same,normalized growth,"S. cerevisiae deletion strains, locus YOR083W, strain WHI5 (second series), stronger effect = lower value",0.968 (inactive)
same,normalized growth,"S. cerevisiae deletion strains, locus YOR083W, strain WHI5, stronger effect = lower value",0.935 (inactive)
same,normalized growth,"S. cerevisiae deletion strains, locus YOR106W, strain vam3, stronger effect = lower value",0.964 (inactive)
same,normalized growth,"S. cerevisiae deletion strains, locus YOR136W, strain idh2, stronger effect = lower value",0.969 (inactive)
same,normalized growth,"S. cerevisiae deletion strains, locus YOR144C, strain elg1, stronger effect = lower value",0.914 (active)
same,normalized growth,"S. cerevisiae deletion strains, locus YOR184W, strain ser1, stronger effect = lower value",0.882 (inactive)
same,normalized growth,"S. cerevisiae deletion strains, locus YOR231W, strain MKK1, stronger effect = lower value",0.888 (inactive)
same,normalized growth,"S. cerevisiae deletion strains, locus YOR265W, strain rbl2, stronger effect = lower value",0.93 (inactive)
same,normalized growth,"S. cerevisiae deletion strains, locus YOR270C, strain vph1, stronger effect = lower value",1.08 (inactive)
same,normalized growth,"S. cerevisiae deletion strains, locus YOR290C, strain snf2, stronger effect = lower value",0.962 (inactive)
same,normalized growth,"S. cerevisiae deletion strains, locus YOR316C, strain cot1, stronger effect = lower value",0.926 (inactive)
same,normalized growth,"S. cerevisiae deletion strains, locus YPL051W, strain arl3, stronger effect = lower value",0.903 (active)
same,normalized growth,"S. cerevisiae deletion strains, locus YPL055C, strain LGE1, stronger effect = lower value",1.05 (inactive) and 1.03 (inactive)
same,normalized growth,"S. cerevisiae deletion strains, locus YPL078C, strain atp4, stronger effect = lower value",0.927 (inactive)
same,normalized growth,"S. cerevisiae deletion strains, locus YPL106C, strain sse1, stronger effect = lower value",1.06 (inactive)
same,normalized growth,"S. cerevisiae deletion strains, locus YPL240C, strain hsp82, stronger effect = lower value",0.931 (inactive)
same,normalized growth,"S. cerevisiae deletion strains, locus YPL241C, strain CIN2, stronger effect = lower value",0.945 (inactive) and 0.927 (active)
same,normalized growth,"S. cerevisiae deletion strains, locus YPL256C, strain CLN2, stronger effect = lower value",0.993 (inactive)
same,normalized growth,"S. cerevisiae deletion strains, locus YPR119W, strain clb2, stronger effect = lower value",0.918 (active)
same,normalized growth,"S. cerevisiae deletion strains, locus YPR141C, strain kar3, stronger effect = lower value",0.954 (inactive)
same,normalized growth,"S. cerevisiae deletion strains, locus YPR163C, strain tif3, stronger effect = lower value",0.882 (active)
same,normalized growth,"S. cerevisiae deletion strains, locus YPR167C, strain met16, stronger effect = lower value",0.929 (inactive)
same,normalized growth,"S. cerevisiae deletion strains, strain wtn01, stronger effect = lower value",0.915 (inactive)
same,normalized growth,"S. cerevisiae strains, strain wild type, stronger effect = lower value",0.932 (inactive)
